# This is a sample that favours compounds with a hit; in the whole collection about 17% have one here.
# DT40 TDP1 CPT: DT40-hTDP1 cell growth loss with CPT. chicken DT40 Tdp1-/-;hTDP1 cells + 20 nM CPT, ATP luminescence, 48 h. Potency, µM (titrated, usually from 46.2 µM), for inactives: at the top dose activity change, negative = growth inhibition, hits mostly inhibitors. hit rate 12% among 420,000. AID 686979; further: on the % scale 0 is the no-effect control and ±100 the full control effect; nearly all actives have a fitted effect of over 55% in size
#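 Chicken DT40 Tdp1-/- cells stably complemented with human TDP1 were seeded at 400 cells/well in medium containing 20 nM camptothecin, exposed to pin-transferred compounds, and grown at 37 °C for at least 48 hr. Viability was read as ATP luminescence.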
# HepG2 viability: counter-screen for TGF-b inhibitors: cytotoxicity in HepG2 cells; Potency, µM (highest dose often 46.1 µM), for the others: at the top dose activity change, negative = cytotoxicity, most hits filed as cytotoxic; hit rate 0.76% among 410,000; AID 588856; HepG2 CAGA-GFP viability, ATP luminescence, 18 h
#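 CellTiter-Glo luminescence gave cytotoxicity after 18 hours at 37 degrees C. The cells were HepG2 CAGA-GFP in 1% FBS DMEM, stimulated with 500 pg/mL TGF-beta after compound addition. %Activity was normalised to no-cell wells (complete cell-killing) and DMSO (no toxicity), and curves were fitted and classified.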
# TDP1 cell noCPT: qHTS for Inhibitors of human tyrosyl-DNA phosphodiesterase 1 (TDP1): qHTS in cells in absence of CPT | DT40 Tdp1-/- hTDP1 cells, no CPT, ATP luminescence, 48 h | Potency, µM (series often up to 46.2 µM), without a hit: at the top dose activity change, negative = growth inhibition, actives largely listed as inhibitors | hit rate 15% among 420,000 | AID 686978, 2013; further: on the % scale 0 is the no-effect control and ±100 the full control effect; nearly all actives have a fitted effect of over 55% in size
#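 Cells were dispensed at 400 per well, compounds added by pin tool, plates incubated ≥48 hr at 37 °C, then CellTiter-Glo added for 30 min at room temperature before luminescence reading. Line: DT40 Tdp1-/- complemented with hTDP1; camptothecin omitted.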
# ATXN viability: viability counter-screen for ATXN expression inhibitors; S2 cells (HEK-293 line with an ATXN2-luciferase reporter) viability, CellTiter-Fluor protease fluorescence, 24 h; hit rate 0.49% among 400,000; AID 651635; Potency, µM (top dose mostly 56.7 µM), usual class: cytotoxic; further: nearly all actives have a fitted effect of over 40% in size
# ATXN2 expr inh: reduces ATXN2 reporter expression in HEK-293 cells. AID 1745845. HEK-293 ATXN2-luciferase reporter, luminescence, 24 h. hit rate 0.72% among 360,000. Potency, µM (titrated, usually from 57 µM), inactives show at the top dose activity change, negative = inhibition, hits mostly inhibitors; further: on the % scale 0 is the no-effect control and ±100 the full control effect; nearly all actives have a fitted effect of over 55% in size
#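 qHTS (up to 57 uM final) was run with 24 h compound exposure of reporter cells at 37 °C. Each well was multiplexed: SteadyGlo luminescence measured ATXN2-luciferase expression after a fluorogenic Gly-Phe-AFC viability readout (25 uM final).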
# TGFb inhibitor: TGF-b pathway inhibition; HepG2 CAGA-GFP TGF-b/SMAD3 reporter, GFP fluorescence, 18 h; TGF-beta stimulated, 500 pg/mL final; Potency, µM (doses to about 46.1 µM), for inactives: at the top dose activity, negative = inhibition, usual class: inhibitors; hit rate 1.2% among 410,000; further: on the % scale 0 is the no-effect control and ±100 the full control effect; nearly all actives have a fitted effect of over 65% in size
#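 First, reporter cells (HEPG2 CAGA-GFP) rested 2 h at 37 degrees C. Next, compounds were pinned in and TGF-beta added to 500 pg/mL final. After 18 h, GFP was imaged per cell and summed per well.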
# * marks the source's active call; other numbers are inactive results; i = inactive; ? = inconclusive; . = not tested or not shown. The call rests on the fitted dose curve; in most records, active means well fitted curve in the direction sought with a large enough effect; inconclusive means small, poorly fitted or top-dose-only effect, or another doubt; inactive means no such curve, though single readings can be large; an effect the other way counts as inactive or inconclusive. Potency means the concentration at half of the fitted maximal effect.
SMILES,DT40 TDP1 CPT,HepG2 viability,TDP1 cell noCPT,ATXN viability,ATXN2 expr inh,TGFb inhibitor
O=c1[nH]c(/C(Cl)=C/c2cccc(F)c2)nc2cc(C(F)(F)F)ccc12,?,-0.4%,23.1µM*,i,-32.5%,6.3%
COc1ccc(C(=O)N2CCN(c3nc4ccccc4o3)CC2)cc1OC,16.4µM*,-21.8%,20.6µM*,i,?,-14.9%
CCC(CC)NC(=O)/C=C/c1ccccc1Cl,?,-21.6%,?,i,37.4%,?
N#Cc1cccc(C=C(C(=O)c2ccccc2)c2ccccc2)c1,11.8µM*,.,18.7µM*,.,.,.
COC(=O)c1c(NC(=O)C2c3ccccc3Oc3ccccc32)sc(C)c1C,23.1µM*,-3.5%,?,i,5.4%,-1.8%
Cn1c(=O)n(C)c2cc(NS(=O)(=O)c3ccc(C(C)(C)C)cc3)ccc21,18.4µM*,-8.4%,18.4µM*,i,-3.7%,-24.3%
O=C(Nc1nc2ccccc2[nH]1)c1cccc(Cl)c1,?,-16.9%,?,?,.,-1.3%
COc1ccc(CC(=O)Nc2ccc3nc(Nc4cccc(Cl)c4)cc(C)c3c2)cc1OC,18.4µM*,4.2%,16.4µM*,.,?,-21.0%
O=C(CCn1c(=O)c2cccn2c2cccnc21)N1CCN(c2cccc(C(F)(F)F)c2)CC1,14.6µM*,-41.9%,9.2µM*,.,.,11.2µM*
Cn1c(CCNC(=O)c2ccco2)nc2ccccc21,-0.6%,-17.0%,-7.4%,i,1.7%,0.0%
O=C1NC(=O)/C(=C/c2ccc(-c3cc(C(=O)O)ccc3Cl)o2)S1,0.7%,-17.3%,-15.8%,i,.,10.5%
CCN(CC)S(=O)(=O)c1ccc(C)c(NC(=S)Nc2cccc(S(=O)(=O)N3CCCCCC3)c2)c1,?,3.1%,23.1µM*,?,-21.8%,?
CCN(CC)S(=O)(=O)c1ccc(N2CCOCC2)c(NC(=O)CC(C)(C)C)c1,-8.5%,-4.6%,12.8%,i,-9.0%,-2.1%
CCOC(=O)NC1Cc2ccccc2C1Sc1ccccn1 (stereo unspecified),-1.7%,1.0%,4.8%,i,-1.4%,7.4%
C=CCOc1nc2sc(C)c(C)c2c(=O)n1-c1ccccc1,5.3%,-4.8%,-29.8%,i,.,-13.9%
Oc1ccccc1/C=N/Nc1cc(N2CCCC2)nc(N2CCCC2)n1,11.6µM*,-56.9%,11.6µM*,?,-17.3%,-25.1%
O=c1oc2ccccc2nc1/C=C(O)/C=C/c1ccc(F)cc1,9.2µM*,9.7%,14.6µM*,i,10.7%,-4.9%
COCC(=O)N1CCC2(CC1)CCN(C(=O)Nc1cccc(F)c1)CC2,9.4%,.,-0.4%,.,.,.
Cc1occc1C(=O)NNC(=O)CN1C(=O)NC2(CCCCC2)C1=O,-3.3%,-0.6%,-15.5%,i,-5.6%,?
CCN1CCc2c(sc(N)c2C(N)=O)C1,?,-0.5%,23.1µM*,i,-5.0%,15.2%
CC1(C(=O)N2Cc3ccccc3C2)CCN1C(=O)C1(c2ccccc2)CC1 (stereo unspecified),?,-7.1%,20.6µM*,i,-1.8%,-17.6%
Clc1ccc(-c2noc3c2-c2nc(Cc4cccc5ccccc45)sc2CC3)cc1,2.2%,-2.9%,10.7%,i,14.9%,13.7%
Oc1cc(CNCc2ccccc2)c(O)cc1CNCc1ccccc1,?,-0.7%,13µM*,i,-9.3%,9.6%
CCC(c1nnnn1C(C)(C)C)N1CCN(C/C=C/c2ccccc2)CC1 (stereo unspecified),?,-14.3%,?,i,-17.5%,-4.0%

# From PubChem
